The results in this text go back to doi:10.1101/2024.03.05.583629.

In this assay the target is pT7_6His-AlfaTag-HOXD13 (human, UniProt P35453 263-343). The experiment in a line: PADIT-seq. The note with it: dsDNA, one strand shown.
Sequence of pT7_6His-AlfaTag-HOXD13 (P35453 263-343): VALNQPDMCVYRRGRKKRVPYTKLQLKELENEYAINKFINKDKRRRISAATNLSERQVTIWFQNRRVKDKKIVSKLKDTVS
Consider “CTCGAGGATATCAAGATCTGGCCTCGGCTGCGTAAAAGGAACCTCTAGCTAGCCGACTCACTATAGGGATAATCGCCCTGAGCAAAGACC”, for which the binding signal is 1.22 ± 0.0881 log2FC. Turning to “CTCGAGGATATCAAGATCTGGCCTCGGCAACATAAAAGGAACCTCTAGCTAGCCGACTCACTATAGGGATAATCGCCCTGAGCAAAGACC”, the binding signal was determined as 1.52 ± 0.0783 log2FC. “CTCGAGGATATCAAGATCTGGCCTCGGCCTTTTAATAGGAACCTCTAGCTAGCCGACTCACTATAGGGATAATCGCCCTGAGCAAAGACC” displayed a binding signal of 2.68 ± 0.0826 log2FC. As for “CTCGAGGATATCAAGATCTGGCCTCGGCAGTATAAAAGGAACCTCTAGCTAGCCGACTCACTATAGGGATAATCGCCCTGAGCAAAGACC”, the figure is 1.92 ± 0.0665 log2FC.

Sequence “CTCGAGGATATCAAGATCTGGCCTCGGCCTTTTACTTGGAACCTCTAGCTAGCCGACTCACTATAGGGATAATCGCCCTGAGCAAAGACC” had a binding signal of 0.95 ± 0.0821 log2FC. Under “CTCGAGGATATCAAGATCTGGCCTCGGCGTTTTAAAAGGAACCTCTAGCTAGCCGACTCACTATAGGGATAATCGCCCTGAGCAAAGACC” stands 2.44 ± 0.0598 log2FC; under “CTCGAGGATATCAAGATCTGGCCTCGGCCTTGTAAAAGGAACCTCTAGCTAGCCGACTCACTATAGGGATAATCGCCCTGAGCAAAGACC”, 2.9 ± 0.088 log2FC. As for “CTCGAGGATATCAAGATCTGGCCTCGGCCGCCCAGTCGGAACCTCTAGCTAGCCGACTCACTATAGGGATAATCGCCCTGAGCAAAGACC”, the figure is -0.955 ± 0.134 log2FC; as for “CTCGAGGATATCAAGATCTGGCCTCGGCGCGTGGAGCGGAACCTCTAGCTAGCCGACTCACTATAGGGATAATCGCCCTGAGCAAAGACC”, -0.893 ± 0.118 log2FC; as for “CTCGAGGATATCAAGATCTGGCCTCGGCCTTTTATAAGGAACCTCTAGCTAGCCGACTCACTATAGGGATAATCGCCCTGAGCAAAGACC”, 3.23 ± 0.0726 log2FC. Turning to “CTCGAGGATATCAAGATCTGGCCTCGGCCAATTAAAAGGAACCTCTAGCTAGCCGACTCACTATAGGGATAATCGCCCTGAGCAAAGACC”, the binding signal was determined as 2.77 ± 0.0792 log2FC. As for “CTCGAGGATATCAAGATCTGGCCTCGGCCTTTTACCAGGAACCTCTAGCTAGCCGACTCACTATAGGGATAATCGCCCTGAGCAAAGACC”, the figure is 0.296 ± 0.0912 log2FC. As for “CTCGAGGATATCAAGATCTGGCCTCGGCATTTTACCGGGAACCTCTAGCTAGCCGACTCACTATAGGGATAATCGCCCTGAGCAAAGACC”, the figure is 1.17 ± 0.0862 log2FC; as for “CTCGAGGATATCAAGATCTGGCCTCGGCATTTTACAAGGAACCTCTAGCTAGCCGACTCACTATAGGGATAATCGCCCTGAGCAAAGACC”, 3.41 ± 0.0871 log2FC; as for “CTCGAGGATATCAAGATCTGGCCTCGGCTTTTTAACTGGAACCTCTAGCTAGCCGACTCACTATAGGGATAATCGCCCTGAGCAAAGACC”, 1.56 ± 0.107 log2FC. Under “CTCGAGGATATCAAGATCTGGCCTCGGCCCGTTAAAAGGAACCTCTAGCTAGCCGACTCACTATAGGGATAATCGCCCTGAGCAAAGACC” stands 2.37 ± 0.0792 log2FC. With “CTCGAGGATATCAAGATCTGGCCTCGGCCCCATAAAAGGAACCTCTAGCTAGCCGACTCACTATAGGGATAATCGCCCTGAGCAAAGACC”, the binding signal is 2.77 ± 0.0828 log2FC. With “CTCGAGGATATCAAGATCTGGCCTCGGCCGGTTAAAAGGAACCTCTAGCTAGCCGACTCACTATAGGGATAATCGCCCTGAGCAAAGACC”, the binding signal is 0.716 ± 0.0773 log2FC.

“CTCGAGGATATCAAGATCTGGCCTCGGCTTTTTAGTAGGAACCTCTAGCTAGCCGACTCACTATAGGGATAATCGCCCTGAGCAAAGACC”: the binding signal came to 1.62 ± 0.0952 log2FC. In turn, “CTCGAGGATATCAAGATCTGGCCTCGGCTCCCTAAAAGGAACCTCTAGCTAGCCGACTCACTATAGGGATAATCGCCCTGAGCAAAGACC” returned a binding signal of -0.0391 ± 0.141 log2FC.

Regarding “CTCGAGGATATCAAGATCTGGCCTCGGCTTTTTACGTGGAACCTCTAGCTAGCCGACTCACTATAGGGATAATCGCCCTGAGCAAAGACC”, the binding signal came out at 2.42 ± 0.0834 log2FC. Sequence “CTCGAGGATATCAAGATCTGGCCTCGGCCGATTAAAAGGAACCTCTAGCTAGCCGACTCACTATAGGGATAATCGCCCTGAGCAAAGACC” registered a binding signal of 1.2 ± 0.104 log2FC.

Regarding “CTCGAGGATATCAAGATCTGGCCTCGGCAATCTAAAAGGAACCTCTAGCTAGCCGACTCACTATAGGGATAATCGCCCTGAGCAAAGACC”, the binding signal was -0.296 ± 0.111 log2FC. “CTCGAGGATATCAAGATCTGGCCTCGGCTTTTTAAAGGGAACCTCTAGCTAGCCGACTCACTATAGGGATAATCGCCCTGAGCAAAGACC” yielded a binding signal of 2.54 ± 0.0796 log2FC. Under “CTCGAGGATATCAAGATCTGGCCTCGGCCCATTAAAAGGAACCTCTAGCTAGCCGACTCACTATAGGGATAATCGCCCTGAGCAAAGACC” stands 2.92 ± 0.0908 log2FC; under “CTCGAGGATATCAAGATCTGGCCTCGGCAGGCTAAAAGGAACCTCTAGCTAGCCGACTCACTATAGGGATAATCGCCCTGAGCAAAGACC”, -0.781 ± 0.0984 log2FC.
